By inhibition is commonly meant the drop in the measured response relative to a control, in per cent.

The campaign covered roughly 360,000 compounds. About 950 (0.26%) were called active. Cut-off read from the data, not from the text of the source: active = inhibition above about 11%; inactive = the rest. What follows is part of a selection rich in actives, with near analogues and random picks from the rest.

From PubChem BioAssay AID651602 (The Scripps Research Institute Molecular Screening Center, 2012) come the findings set out here.

This experiment in a line: growth loss of phage-infected E. coli, primary screen, RecBCD inhibitor project, absorbance, with phage, HTS (AID 651602). Conditions: at 11.9 µM, stronger effect = higher value.
Turning to `CCOc1ccccc1C(=O)N1CCC[C@@H]1C(=O)N1CCC[C@H]1C(=O)NCc1ccccc1`, the inhibition was 2.4% (inactive). With `COC(=O)N/N=C/c1c[n+]([O-])c2ccccc2[n+]1[O-]` the figure was 37.5% (active); with `Cc1cccc(NC(=O)CCn2c(=O)oc3ccccc32)c1`, 0.64% (inactive); with `O=C(N[C@H](Cc1ccccc1)C(=O)N1CCCN(Cc2cccs2)CC1)[C@H]1O[C@@H](n2ccc(=O)[nH]c2=O)[C@H](O)[C@@H]1O`, 3.33% (inactive). With `COC(=O)C(C)N=Cc1ccccc1` (centres undefined) the figure was 0.77% (inactive); with `COc1cccc(C(O)c2ncc(-c3ccc4ccccc4c3)[nH]2)c1` (centres undefined), 12.1% (active).

In the case of `O=C(COc1ccc(F)cc1Br)NCC1COc2ccccc2O1` (centres undefined), the inhibition was 1.96% (inactive). With `Cc1sc2nc(CSCC(=O)Nc3c(Cl)cccc3Cl)[nH]c(=O)c2c1C` the figure was -1.33% (inactive); with `O=C(N[C@H](C(=O)N1CCC[C@H]1C(=O)NCCc1ccccc1Cl)c1ccccc1)c1ccccc1`, 0.16% (inactive).

In the case of `CCn1c(=O)cc(SCC(=O)NCc2ccc3c(c2)OCO3)c2ccccc21`, the inhibition is 1.95% (inactive). In the case of `CCOC(=O)NN1C(=O)c2ccccc2NC1c1cccc(O)c1` (centres undefined), the inhibition was 2.82% (inactive). With `C[C@H]1[C@H](c2ccccc2)Oc2cc(Br)ccc2S(=O)(=O)N1Cc1cccc(F)c1` the figure was 1.98% (inactive). With `NC1=NC(=O)C(Cc2cccc(Cl)c2Cl)S1` (centres undefined) the figure was 14.8% (active); with `CC1CN(C(=S)Nc2ccccc2F)CC(C)O1` (centres undefined), 2.38% (inactive). Under `Cc1cc2c(nc1C)CCCN2C` stands 1.32% (inactive); under `COc1ccc(N(CC(=O)NC2CCCCC2)S(=O)(=O)c2c(C)[nH]c(=O)[nH]c2=O)cc1`, -1.14% (inactive); under `CC(C)(C)n1nc(C2CC2)c(Br)c1NC(=O)c1ccccc1F`, 3.69% (inactive). Regarding `CC(=O)NN1C(=O)c2ccccc2NC1c1ccccc1` (centres undefined), the inhibition was -1.19% (inactive). Under `O=C(C(=O)N1CCC(CNS(=O)(=O)Cc2ccccc2)CC1)c1cc2ccccc2o1` stands 1.63% (inactive). On to `O=C1c2ccccc2NC(c2ccc(-c3cccc(Cl)c3)o2)N1O` (centres undefined), for which the inhibition is 21% (active).

As to `Cc1cccc(-c2cnc(C(O)c3ccc4ccccc4c3)[nH]2)c1` (centres undefined), the inhibition was 2.34% (inactive). With `O=C1CCC(=O)N(O)CCCCCNC(=O)CCC(=O)N(O)CCCCCNC(=O)CCC(=O)N(O)CCCCCN1` the figure was 23.5% (active). Consider `O=C(NCc1ccccc1)[C@H]1CCCN1C(=O)[C@@H]1CCCN1C(=O)c1ccc(Cl)cc1Cl`, for which the inhibition is 1.72% (inactive). With `CC1(C(=O)NS(=O)(=O)c2ccccc2)CCN1C(=O)C/C=C/c1ccccc1` (centres undefined) the figure was 13.4% (active).
